What all share (experiment): DAPPL (digital affinity profiling via proximity ligation, sequencing); 10 mM Tris-HCl pH 7.5, 50 mM NaCl, 1 mM DTT, 4% glycerol, room temperature, 30 min; GST-TFs on glutathione beads, 16-mer random dsDNA library, 0.1% formaldehyde crosslink after washing; high values mean tight binding
Details in all cases: protein: recombinant; tags: N-terminal GST; dsDNA, one strand shown

Assay [1] addresses T1, FLI1 (Homo sapiens, UniProt Q01543 1-452).
T1 sequence: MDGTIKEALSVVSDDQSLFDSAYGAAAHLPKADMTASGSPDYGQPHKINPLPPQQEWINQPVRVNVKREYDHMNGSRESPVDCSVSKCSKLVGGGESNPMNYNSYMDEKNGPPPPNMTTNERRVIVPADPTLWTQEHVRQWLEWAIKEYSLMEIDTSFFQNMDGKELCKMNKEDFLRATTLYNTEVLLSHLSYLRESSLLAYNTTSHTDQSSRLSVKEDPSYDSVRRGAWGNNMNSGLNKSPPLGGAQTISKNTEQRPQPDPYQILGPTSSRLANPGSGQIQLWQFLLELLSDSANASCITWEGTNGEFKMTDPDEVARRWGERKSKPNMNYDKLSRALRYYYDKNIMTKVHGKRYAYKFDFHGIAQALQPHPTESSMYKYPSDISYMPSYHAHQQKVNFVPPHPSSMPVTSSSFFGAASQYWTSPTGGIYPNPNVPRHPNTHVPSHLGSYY
In outline: (§1)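 After expression in yeast as GST fusions, human transcription factors were bound to glutathione beads, DNA-barcoded and mixed with a tag-only sample. The pools were incubated with 200 nmole of a 16-mer random double-stranded DNA library in Tris/NaCl/DTT/glycerol buffer (30 min, room temperature), washed and crosslinked with 0.1% formaldehyde. Proximity ligation with BsaI/T4 ligase ran for 1 h at 37 °C, before PCR amplification and sequencing on an Illumina NextSeq500. Binding signal is a hexamer's read frequency for a factor divided by its frequency for the tag-only sample.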

The target of assay [2] is T2, ELK1 (Homo sapiens, UniProt P19419 1-428).
T2 sequence: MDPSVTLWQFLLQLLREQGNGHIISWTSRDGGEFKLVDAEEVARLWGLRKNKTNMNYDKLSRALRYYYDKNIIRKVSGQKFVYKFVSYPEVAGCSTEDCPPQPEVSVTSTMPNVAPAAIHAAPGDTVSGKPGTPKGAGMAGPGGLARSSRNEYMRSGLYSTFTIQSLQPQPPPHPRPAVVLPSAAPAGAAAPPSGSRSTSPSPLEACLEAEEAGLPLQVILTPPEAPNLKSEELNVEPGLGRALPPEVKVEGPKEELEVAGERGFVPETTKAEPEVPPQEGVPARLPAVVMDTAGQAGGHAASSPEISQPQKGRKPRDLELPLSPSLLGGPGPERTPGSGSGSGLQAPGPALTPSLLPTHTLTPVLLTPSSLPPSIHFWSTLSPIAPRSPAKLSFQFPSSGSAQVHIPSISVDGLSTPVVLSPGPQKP
In outline: as §1

Assay [3] deals with T3, GABPA (Homo sapiens, UniProt Q06546 1-454).
T3 sequence: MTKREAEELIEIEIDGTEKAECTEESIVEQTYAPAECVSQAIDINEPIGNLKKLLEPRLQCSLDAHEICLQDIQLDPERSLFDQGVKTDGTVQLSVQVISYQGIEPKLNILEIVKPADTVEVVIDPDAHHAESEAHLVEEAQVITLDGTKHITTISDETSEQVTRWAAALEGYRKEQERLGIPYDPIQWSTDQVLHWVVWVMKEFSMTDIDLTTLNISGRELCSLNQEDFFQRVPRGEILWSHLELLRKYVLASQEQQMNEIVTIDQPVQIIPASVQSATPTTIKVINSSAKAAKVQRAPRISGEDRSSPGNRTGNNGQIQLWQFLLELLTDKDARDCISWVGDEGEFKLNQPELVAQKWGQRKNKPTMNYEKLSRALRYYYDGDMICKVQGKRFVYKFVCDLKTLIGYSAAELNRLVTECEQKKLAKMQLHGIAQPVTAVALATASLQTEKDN
In outline: as §1

The target of assay [4] is T4, ERG (Homo sapiens, UniProt P11308 1-479).
T4 sequence: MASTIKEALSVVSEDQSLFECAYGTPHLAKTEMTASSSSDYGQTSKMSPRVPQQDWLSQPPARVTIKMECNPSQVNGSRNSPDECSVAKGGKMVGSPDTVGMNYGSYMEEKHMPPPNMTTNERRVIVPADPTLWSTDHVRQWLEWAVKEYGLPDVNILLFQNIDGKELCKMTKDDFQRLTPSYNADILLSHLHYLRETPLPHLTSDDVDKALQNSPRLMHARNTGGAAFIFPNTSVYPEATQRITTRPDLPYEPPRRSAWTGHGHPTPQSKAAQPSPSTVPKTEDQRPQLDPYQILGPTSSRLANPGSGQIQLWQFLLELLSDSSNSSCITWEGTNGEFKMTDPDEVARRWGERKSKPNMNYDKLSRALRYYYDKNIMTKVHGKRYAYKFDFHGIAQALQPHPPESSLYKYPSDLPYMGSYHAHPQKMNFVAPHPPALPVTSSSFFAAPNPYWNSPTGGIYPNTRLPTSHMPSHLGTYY
In outline:
as §1

The target of assay [5] is T5, EHF (Homo sapiens, UniProt Q9NZC4 1-300).
T5 sequence: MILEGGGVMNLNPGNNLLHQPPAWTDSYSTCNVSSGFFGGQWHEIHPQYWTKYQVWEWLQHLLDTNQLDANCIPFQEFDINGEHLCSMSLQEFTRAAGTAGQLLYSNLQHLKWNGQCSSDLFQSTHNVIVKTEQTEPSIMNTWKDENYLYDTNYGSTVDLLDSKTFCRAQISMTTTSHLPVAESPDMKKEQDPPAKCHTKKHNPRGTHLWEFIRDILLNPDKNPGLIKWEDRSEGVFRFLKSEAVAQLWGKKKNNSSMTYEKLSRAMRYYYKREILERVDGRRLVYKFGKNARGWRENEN
In outline:
as §1

Assay [6] deals with SPI1 (Homo sapiens, UniProt P17947 1-270). In short, it runs like this:
as §1

Assay [7] has as its target SPIB (Homo sapiens, UniProt Q01892 1-262). In outline:
as §1

Assay [8] deals with T6, ELK3 (Homo sapiens, UniProt P41970 1-407).
T6 sequence: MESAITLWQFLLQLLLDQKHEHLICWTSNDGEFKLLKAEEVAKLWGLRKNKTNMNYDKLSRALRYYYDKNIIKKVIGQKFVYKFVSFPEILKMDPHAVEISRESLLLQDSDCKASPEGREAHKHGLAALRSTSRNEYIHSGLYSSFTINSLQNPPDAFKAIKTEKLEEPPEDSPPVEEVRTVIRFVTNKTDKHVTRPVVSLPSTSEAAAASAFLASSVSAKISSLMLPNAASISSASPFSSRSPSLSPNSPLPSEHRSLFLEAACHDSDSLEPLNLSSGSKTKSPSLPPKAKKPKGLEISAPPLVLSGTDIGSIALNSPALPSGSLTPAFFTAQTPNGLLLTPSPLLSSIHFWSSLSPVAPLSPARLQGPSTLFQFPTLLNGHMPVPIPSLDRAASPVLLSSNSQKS
In outline:
as §1

For assay [9], the target named is ETV5 (Homo sapiens, UniProt P41161 1-510). In short, it runs like this:
as §1

Assay [10] deals with T7, SPIC (Homo sapiens, UniProt Q8N5J4 1-248).
T7 sequence: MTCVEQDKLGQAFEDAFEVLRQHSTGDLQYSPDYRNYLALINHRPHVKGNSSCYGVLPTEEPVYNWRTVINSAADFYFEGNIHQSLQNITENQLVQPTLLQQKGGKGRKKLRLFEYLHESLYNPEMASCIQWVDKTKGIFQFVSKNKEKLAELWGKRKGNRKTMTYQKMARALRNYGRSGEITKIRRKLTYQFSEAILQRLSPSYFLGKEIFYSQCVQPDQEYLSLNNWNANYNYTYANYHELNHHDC
In outline:
as §1

Assay [11] addresses ELF4 (Homo sapiens, UniProt Q99607 1-663). In short, it runs like this:
as §1

The target of assay [12] is ETV1 (Homo sapiens, UniProt P50549 1-477). In outline: as §1
Chain of ETV1 (P50549 whole entry): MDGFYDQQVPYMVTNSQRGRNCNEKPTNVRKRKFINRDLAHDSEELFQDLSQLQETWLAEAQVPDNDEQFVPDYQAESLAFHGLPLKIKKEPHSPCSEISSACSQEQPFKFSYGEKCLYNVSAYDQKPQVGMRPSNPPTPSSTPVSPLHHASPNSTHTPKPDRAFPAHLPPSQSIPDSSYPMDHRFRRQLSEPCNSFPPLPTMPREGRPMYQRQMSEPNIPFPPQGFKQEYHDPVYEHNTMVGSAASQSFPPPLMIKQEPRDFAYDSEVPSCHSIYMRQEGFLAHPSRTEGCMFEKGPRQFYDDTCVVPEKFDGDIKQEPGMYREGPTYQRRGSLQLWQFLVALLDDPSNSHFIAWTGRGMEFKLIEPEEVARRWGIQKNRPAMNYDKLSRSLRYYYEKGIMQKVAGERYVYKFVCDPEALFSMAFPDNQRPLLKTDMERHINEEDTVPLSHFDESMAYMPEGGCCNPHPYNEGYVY
For assay [13], the target named is T8, ERF (Homo sapiens, UniProt P50548 1-548).
T8 sequence: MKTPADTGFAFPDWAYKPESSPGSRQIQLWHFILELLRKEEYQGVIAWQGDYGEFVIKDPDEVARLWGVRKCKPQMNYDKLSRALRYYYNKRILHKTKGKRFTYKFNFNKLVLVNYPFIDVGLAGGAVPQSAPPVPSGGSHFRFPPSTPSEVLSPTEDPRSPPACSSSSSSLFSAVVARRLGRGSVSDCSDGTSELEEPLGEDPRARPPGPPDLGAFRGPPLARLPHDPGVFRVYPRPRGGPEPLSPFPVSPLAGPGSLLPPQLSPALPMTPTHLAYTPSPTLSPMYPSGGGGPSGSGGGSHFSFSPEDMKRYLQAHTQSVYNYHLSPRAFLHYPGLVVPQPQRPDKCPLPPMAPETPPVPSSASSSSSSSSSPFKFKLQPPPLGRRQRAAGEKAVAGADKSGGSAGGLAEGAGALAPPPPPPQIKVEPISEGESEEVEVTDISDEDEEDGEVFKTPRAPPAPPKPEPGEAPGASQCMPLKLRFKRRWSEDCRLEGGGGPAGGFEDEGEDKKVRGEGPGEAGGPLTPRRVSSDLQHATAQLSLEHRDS
In outline: as §1

The target of assay [14] is T9, ETV3L (Homo sapiens, UniProt Q6ZN32 1-361).
T9 sequence: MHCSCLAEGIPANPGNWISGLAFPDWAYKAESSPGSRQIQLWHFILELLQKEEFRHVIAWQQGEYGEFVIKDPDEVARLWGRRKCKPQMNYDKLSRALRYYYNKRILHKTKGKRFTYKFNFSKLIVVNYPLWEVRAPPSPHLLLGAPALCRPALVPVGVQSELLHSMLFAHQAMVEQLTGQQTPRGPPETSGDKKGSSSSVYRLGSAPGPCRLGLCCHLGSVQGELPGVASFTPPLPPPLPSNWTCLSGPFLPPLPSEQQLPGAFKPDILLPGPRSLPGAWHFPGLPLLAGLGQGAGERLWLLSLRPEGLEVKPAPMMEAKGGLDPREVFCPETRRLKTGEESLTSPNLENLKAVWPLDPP
In outline:
as §1

The target of assay [15] is T10, ELF5 (Homo sapiens, UniProt Q9UKW6-2 1-255).
T10 sequence: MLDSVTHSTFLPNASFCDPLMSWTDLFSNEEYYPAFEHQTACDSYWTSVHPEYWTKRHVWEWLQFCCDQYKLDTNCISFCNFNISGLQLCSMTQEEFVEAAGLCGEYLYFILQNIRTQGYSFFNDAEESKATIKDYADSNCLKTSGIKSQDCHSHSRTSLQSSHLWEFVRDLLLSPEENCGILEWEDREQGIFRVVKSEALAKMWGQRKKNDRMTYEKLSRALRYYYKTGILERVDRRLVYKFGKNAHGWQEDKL
In outline: as §1

The target of assay [16] is T11, ETV3 (Homo sapiens, UniProt P41162-2 1-143).
T11 sequence: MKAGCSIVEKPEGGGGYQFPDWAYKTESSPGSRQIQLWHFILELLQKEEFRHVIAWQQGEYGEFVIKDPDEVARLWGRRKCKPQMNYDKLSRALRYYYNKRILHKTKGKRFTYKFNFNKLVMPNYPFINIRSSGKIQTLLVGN
In outline: as §1

The target of assay [17] is ETV6 (Homo sapiens, UniProt P41212 1-452). In short, it runs like this: as §1
Chain of ETV6 (P41212 whole entry): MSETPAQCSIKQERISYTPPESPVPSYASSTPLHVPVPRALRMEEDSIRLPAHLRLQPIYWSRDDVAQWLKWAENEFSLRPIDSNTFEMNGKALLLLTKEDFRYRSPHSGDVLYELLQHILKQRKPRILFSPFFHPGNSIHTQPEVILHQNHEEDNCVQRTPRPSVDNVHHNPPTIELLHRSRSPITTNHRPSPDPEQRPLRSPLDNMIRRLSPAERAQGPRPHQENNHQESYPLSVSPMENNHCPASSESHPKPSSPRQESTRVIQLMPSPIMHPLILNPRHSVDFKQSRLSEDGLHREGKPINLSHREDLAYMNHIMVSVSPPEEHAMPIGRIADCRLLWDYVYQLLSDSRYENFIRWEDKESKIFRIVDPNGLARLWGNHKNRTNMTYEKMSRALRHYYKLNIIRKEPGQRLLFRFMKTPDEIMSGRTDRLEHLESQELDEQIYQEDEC

Chain of ETV5 (P41161 whole entry): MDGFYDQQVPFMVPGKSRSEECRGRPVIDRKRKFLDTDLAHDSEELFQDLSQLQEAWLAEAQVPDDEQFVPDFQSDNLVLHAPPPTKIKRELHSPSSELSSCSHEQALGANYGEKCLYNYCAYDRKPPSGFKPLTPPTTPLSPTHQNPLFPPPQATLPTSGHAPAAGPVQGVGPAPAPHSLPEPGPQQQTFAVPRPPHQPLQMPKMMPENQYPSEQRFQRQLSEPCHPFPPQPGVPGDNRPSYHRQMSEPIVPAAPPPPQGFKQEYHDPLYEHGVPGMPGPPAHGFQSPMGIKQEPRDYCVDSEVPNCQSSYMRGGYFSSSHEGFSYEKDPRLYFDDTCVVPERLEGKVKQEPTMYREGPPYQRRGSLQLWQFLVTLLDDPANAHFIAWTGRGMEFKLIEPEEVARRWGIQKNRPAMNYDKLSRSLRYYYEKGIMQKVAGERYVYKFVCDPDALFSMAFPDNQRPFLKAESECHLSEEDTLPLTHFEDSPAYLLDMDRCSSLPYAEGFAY
Chain of ELF4 (Q99607 whole entry): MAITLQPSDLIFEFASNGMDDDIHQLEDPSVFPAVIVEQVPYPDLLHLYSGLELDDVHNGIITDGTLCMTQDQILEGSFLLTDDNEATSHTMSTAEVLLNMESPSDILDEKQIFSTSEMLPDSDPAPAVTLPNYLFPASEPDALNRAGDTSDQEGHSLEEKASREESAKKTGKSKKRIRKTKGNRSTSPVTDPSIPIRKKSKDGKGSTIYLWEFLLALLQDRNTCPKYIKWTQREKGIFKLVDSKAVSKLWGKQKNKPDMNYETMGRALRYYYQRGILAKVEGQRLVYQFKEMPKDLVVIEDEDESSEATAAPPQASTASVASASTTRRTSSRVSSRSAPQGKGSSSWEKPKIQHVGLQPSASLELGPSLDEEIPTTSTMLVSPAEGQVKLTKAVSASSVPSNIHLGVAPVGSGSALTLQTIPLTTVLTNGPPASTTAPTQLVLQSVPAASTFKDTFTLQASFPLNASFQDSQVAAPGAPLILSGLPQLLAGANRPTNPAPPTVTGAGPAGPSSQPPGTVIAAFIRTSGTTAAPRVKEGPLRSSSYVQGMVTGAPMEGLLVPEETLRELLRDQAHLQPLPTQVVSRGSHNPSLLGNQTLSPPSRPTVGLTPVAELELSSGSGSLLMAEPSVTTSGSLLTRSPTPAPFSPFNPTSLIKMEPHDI
Chain of SPIB (Q01892 whole entry): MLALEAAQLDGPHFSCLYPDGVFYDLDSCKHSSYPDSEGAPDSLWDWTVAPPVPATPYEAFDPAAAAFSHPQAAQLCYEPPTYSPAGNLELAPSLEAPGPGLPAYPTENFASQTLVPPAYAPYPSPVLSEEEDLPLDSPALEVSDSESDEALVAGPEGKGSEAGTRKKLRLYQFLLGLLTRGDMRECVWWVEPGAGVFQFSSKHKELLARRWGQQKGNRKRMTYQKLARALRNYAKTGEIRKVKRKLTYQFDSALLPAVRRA

On to ATAAGG, for which the binding signal was 1.07 fold enrichment (6-mer frequency, TF over GST control) in [1]; 1.01 fold enrichment (6-mer frequency, TF over GST control) in assay [2]; 1.02 fold enrichment (6-mer frequency, TF over GST control) in assay [3]; 1.07 fold enrichment (6-mer frequency, TF over GST control) in [4]; 1.05 fold enrichment (6-mer frequency, TF over GST control) in [5]; 1.05 fold enrichment (6-mer frequency, TF over GST control) in assay [6]. Also, the binding signal is 1.01 fold enrichment (6-mer frequency, TF over GST control) in assay [7]; 1.19 fold enrichment (6-mer frequency, TF over GST control) in assay [8]; 1.04 fold enrichment (6-mer frequency, TF over GST control) in assay [9]; 1.12 fold enrichment (6-mer frequency, TF over GST control) in assay [10]; 1.06 fold enrichment (6-mer frequency, TF over GST control) in assay [11]; 1.03 fold enrichment (6-mer frequency, TF over GST control) in assay [12]. Further, the binding signal in assay [13] is 1.05 fold enrichment (6-mer frequency, TF over GST control); in assay [14], 1.01 fold enrichment (6-mer frequency, TF over GST control); in [15] it was 1.25 fold enrichment (6-mer frequency, TF over GST control); in [16] it was 1.05 fold enrichment (6-mer frequency, TF over GST control); in assay [17] it was 1.07 fold enrichment (6-mer frequency, TF over GST control).
